# Assay results from PubChem BioAssay AID485344 (National Center for Advancing Translational Sciences (NCATS), 2010).
# Among all 340,000 compounds or so, about 6,900 (2%) were called active. The entries come from a sample that favours actives as a whole. Unmarked numbers belong to inactive results. No stated cut-off is given here; in the data, active means inhibition above about 30%; inactive means below that, where a call was filed.
# Target: D(2) dopamine receptor (Homo sapiens) (UniProt P14416)
# Sequence (P14416 whole entry, looked up): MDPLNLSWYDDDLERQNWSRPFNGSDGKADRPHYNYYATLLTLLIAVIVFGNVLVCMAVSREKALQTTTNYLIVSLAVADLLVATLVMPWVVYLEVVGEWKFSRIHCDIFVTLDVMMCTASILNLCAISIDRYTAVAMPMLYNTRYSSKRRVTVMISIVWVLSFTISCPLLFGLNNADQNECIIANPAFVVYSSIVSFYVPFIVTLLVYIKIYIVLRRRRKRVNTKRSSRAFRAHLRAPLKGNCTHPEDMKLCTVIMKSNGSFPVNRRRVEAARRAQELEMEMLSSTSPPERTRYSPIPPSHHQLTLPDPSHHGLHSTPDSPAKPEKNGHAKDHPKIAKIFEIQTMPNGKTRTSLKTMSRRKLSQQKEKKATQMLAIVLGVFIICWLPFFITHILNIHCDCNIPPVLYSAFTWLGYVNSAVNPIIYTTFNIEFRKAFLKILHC
# Assay: HTS Assay for Allosteric Antagonists of the Human D2 Dopamine Receptor: Primary Screen for Antagonists; further: 0% is about no effect
# Settings: HEK293 TREx D2 cells, calcium flux, dopamine EC80; at 10 µM; active compounds read high
# From the text: NIH Chemical Genomics Center [NCGC] NIH Molecular Libraries Probe Centers Network [MLPCN] MLPCN Grant: NS064831-01 Assay Submitter (PI): David Sibley Dopamine receptors (DARs) are involved in the etiology and/or therapy of a number of neuropsychiatric and endocrine disorders. For instance, all receptor-based antiparkinsonian drugs work via stimulating the D2 DAR subtype whereas all FDA-approved antipsychotic agents are antagonists of this receptor. […] There are three different types of allosteric modulators that we are seeking, two of which will stimulate or augment receptor signaling, allosteric agonists and potentiators, while the third, allosteric antagonists, will attenuate receptor signaling. The present primary screening assay measures compound antagonism after an EC80 addition of dopamine by tracking calcium flux in a […], inducible Hek293 Trex D2 cell line.
# Freshly passaged cells are plated in 1536 well black, clear bottom plates at a density of 4000 cells/well in 3 ul of complete media containing 1x tetracycline inducer. After an overnight incubation at 30 C in 5% CO2, cells are loaded with 2 ul of the no wash Calcium Assay Kit (ABD Bioquest) and incubated at room temperature for 30 to 90 minutes. Agonist read: A 10 cycle (1 second/cycle) baseline measurement is taken and then the FDSS online 1536 pintool delivers 23 nl of compound library (as well as dopamine controls) to the plate. The plate is measured for kinetically at 1 cycle/sec for 180 seconds. Following the 180 second read, 1 ul of an EC80 (negative modulation assay) is delivered by an onboard pipette head. Measurements are taken kinetically for an additional 180 seconds.
row,Structure (SMILES),inhibition
1,O=S(=O)(Nc1cccc(-n2cnnn2)c1)c1cnc(Cl)c(Cl)c1,34.6% (active)
2,O=C(CCc1nc2sc3c(c2c(=O)[nH]1)CCCC3)NCC(=O)Nc1ccccc1Br,11%
3,Fc1ccccc1Cn1cnc(NC(=S)NCCc2ccccc2)n1,40.1% (active)
4,CC(=C1C(=O)c2ccccc2C1=O)N1CCN(c2ccccn2)CC1,56.1% (active)
5,CCOC(=O)N1CCN(Cc2nc3cc(NC(C)=O)ccc3n2C)CC1,31.3% (active)
6,Cc1sc2nc(COC(=O)C(NC(=O)c3ccc(Cl)cc3Cl)C(C)C)[nH]c(=O)c2c1C (stereo unspecified),4.89%
7,O=C(NCC(c1cccs1)N1CCOCC1)c1cc(Cl)ccc1[N+](=O)[O-] (stereo unspecified),11.5%
8,O=C(CN1CCN(c2cccc(Cl)c2)CC1)Nc1ccc(S(=O)(=O)N2CCOCC2)cc1,30.5% (active)
9,CC(=O)Nc1ccc(/C=N/NC(=O)c2cccs2)cc1,-20.3%
10,Clc1nc(NC2CCCC2)nc(N2CCOCC2)n1,-9.32%
11,COc1ccc(-c2cc(C(=O)N(C)CC(=O)Nc3ccccc3Cl)c3ccccc3n2)cc1OC,1.05%
12,CC1(C)O[C@@H]2[C@H](O1)[C@@H](COS(=O)(=O)O)O[C@H]2n1cnc2c(=O)[nH]cnc21,10.8%
13,OC(COc1ccc(F)cc1Cl)CN1CCc2ccccc2C1 (stereo unspecified),68.3% (active)
14,CC1CN(C2CCCCC2)c2nc3c(c(=O)n(C)c(=O)n3C)n2C1 (stereo unspecified),38.7% (active)
15,CC1CN(CCOc2ccccc2[N+](=O)[O-])CC(C)O1 (stereo unspecified),1.8%
16,CC(C)(C)NC(=O)C(c1ccc(Cl)cc1)N(CCO)C(=O)c1snc(C(N)=O)c1N (stereo unspecified),-7.69%
17,Cn1c(=O)[nH]c(=O)c2c1nc(N(CCO)Cc1ccccc1)n2Cc1ccccc1Cl,73.5% (active)
18,Cc1ccc(NC(=O)Nc2cccc(C(F)(F)F)c2)nc1,-7.91%
19,COc1ccc(Nc2cc(Cl)ccc2C(=O)O)cn1,9.54%
20,Cc1csc(SCC(=O)N(c2ccccc2)C(C)C)n1,-0.577%
21,CC(=O)c1ccc(S(=O)(=O)NCCC(=O)N2CCN(c3ccccn3)CC2)cc1,-35%
22,COc1ccc(CC(=O)OC(C)C(=O)Nc2ccc(S(N)(=O)=O)cc2)cc1 (stereo unspecified),-2.4%
23,CCOC(=O)C1=C(c2ccc(OC)cc2)C(=O)c2ccccc2C1=O,-4.28%

row,Structure (SMILES),inhibition
1,COc1ccccc1C(=O)NCC(=O)OCC(=O)Nc1nnc(-c2ccccc2)o1,1.12%
2,CCOC(=O)Nc1ccc(S(=O)(=O)N(C)C(C)C)cc1,2.07%
3,Cc1cc(C)cc(OCC(=O)Nc2ccc(N3CCOCC3)cc2N2CCOCC2)c1,-19.7%
4,OC(COc1ccc(Br)cc1)CN1CCCC1 (stereo unspecified),15.6%
5,Cc1ccccc1N1CCN(CCCN2C(=O)C3CCCCN3C2=O)CC1 (stereo unspecified),-27.4%
6,Cc1c(CN2CC[C@@H](N3CCN(c4ccccn4)CC3)[C@H](O)C2)[nH]c2ccc(F)cc12,51.4% (active)
7,COc1cc2ccccc2cc1C(=O)Nc1ccncc1,5.03%
8,O=C(COc1ccc2c(c1)CCC2)N1CCN(c2ccc(F)cc2)CC1,3.48%
9,CCOc1ccc(C(O)Cn2c(=N)n(CCN3CCCCC3)c3ccccc32)cc1 (stereo unspecified),-7.44%
10,CCCNC(=O)NC(=O)COC(=O)CC(NC(N)=O)c1ccc(Cl)cc1 (stereo unspecified),-5.2%
11,CCc1nnc(NC(=O)C2CCN(C(=O)c3ccccc3C)CC2)s1,14.3%
12,COc1ccc(-c2cc(C(=O)NCCCn3ccnc3)no2)cc1,3.91%
13,Cc1ccc(CN2CCCOCCS2(=O)=O)cc1,-5.42%
14,COc1ccc(NC(=O)C(=O)NCC(c2ccco2)N2CCc3ccccc3C2)cc1 (stereo unspecified),-3.07%
15,O=C(COC(=O)c1c(Cl)cccc1Cl)Nc1cccc(S(=O)(=O)NC2=NCCCCC2)c1,-9.77%
16,CCN(c1ccccc1)S(=O)(=O)c1cc(C(=O)NCc2ccccn2)ccc1C,-6.91%
17,Cc1cccc(NC(=O)CCN2CC(C)CC(C)C2)c1 (stereo unspecified),4.5%
18,CC(=O)Nc1cccc(C(=O)OCC(=O)Nc2nnc(-c3ccccc3)o2)c1,-0.603%
19,CCCc1nc2ccccc2c(C(=O)OCC(=O)c2ccc3c(c2)NC(=O)CO3)c1CC,-8.13%
20,O=C(Cn1nnc(-c2ccccc2)n1)NC(=O)NC1CCCC1,-8.79%
21,O=C(c1ccc(Cl)cc1)c1cnc(Nc2ccccc2)s1,-15.9%
22,COc1ccc(N2CC(NS(=O)(=O)c3ccc4ccccc4c3)CC2=O)cc1 (stereo unspecified),17.1%
23,CCCCn1c(N)c(N(CCOC)C(=O)c2cccc(OCc3ccccc3)c2)c(=O)[nH]c1=O,-3.21%

row,Structure (SMILES),inhibition
1,Cn1c(=O)c(=O)n(C)c2cc(S(=O)(=O)NCCN3CCN(c4ccccc4F)CC3)ccc21,42.8% (active)
2,CC(=O)N(C)c1ccc(NC(=O)Nc2cccc3ccccc23)cc1,11.1%
3,CC(C)N(C(=O)CSc1nnc(NC2CC2)s1)c1ccccc1,-9.12%
4,O=C(CSc1cccc[n+]1[O-])c1ccc(Cl)cc1,11.7%
5,O=C(CSc1ccccc1)Nc1cccc(S(=O)(=O)N2CCOCC2)c1,12.8%
6,CCCCn1c(N)c(N(CC(C)C)C(=O)CSc2ccc([N+](=O)[O-])cc2)c(=O)[nH]c1=O,6.25%
7,CCN(C(=O)COC(=O)Cc1c(F)cccc1Cl)c1c(N)n(Cc2ccccc2)c(=O)[nH]c1=O,4.82%
8,O=C(O)COc1nsnc1N1CCOCC1,-6.01%
9,O=c1cc(CN2CCN(c3cccc(Cl)c3)CC2)c2cc3c(cc2o1)CCCC3,-7.58%
10,COc1ccc(C)cc1NC(=O)CCCN1C(=O)NC(C)(C)C1=O,-9.24%
11,CCN(c1ccccc1)S(=O)(=O)c1ccc(OCC(=O)N2CCCC2)cc1,-6.24%
12,CC(=O)Nc1ccc(S(=O)(=O)N2CCN(CCCOc3cc(C)ccc3C)CC2)cc1,3.73%
13,Cc1csc(=O)n1CCC(=O)OCC(=O)NNC(=O)c1ccc(Br)cc1,-9.52%
14,CC1CCC(CN2CCN=C2N(C)C)CC1 (stereo unspecified),11.2%
15,Cc1c(NC(=O)CSc2nnc(-c3cccnc3)n2N)c(=O)n(-c2ccccc2)n1C,7.44%
16,Cc1ccc(CN2CCN(/N=C/c3ccco3)CC2)c(C)c1,-9.84%
17,COc1ccc(Cl)cc1NC(=O)COc1ccc2c(c1)OCO2,7.9%
18,O=C(NCCCN1CCOCC1)c1ccc([N+](=O)[O-])cc1[N+](=O)[O-],48.1% (active)
19,CCOc1ccc(C(=O)CCC(=O)NC2=NCCS2)cc1,-11.7%
20,COc1cc(OC)cc(-c2c(-c3ccc(F)cc3)c3cc(-c4ccc5cc[nH]c5c4)ccc3n2C)c1,3.65%
21,CN1CCN(c2ccc(NC(=O)c3cc(Cl)c4c(c3)OCCO4)cc2)CC1,-8.36%
22,Cc1cc(C)n2nc(C(=O)OCC(=O)N(CCC#N)c3ccc(F)cc3)nc2n1,-5.33%
23,O=C(CSc1nc(C2CC2)nc2ccccc12)Nc1ccc2c(c1)OCCO2,4.27%

row,Structure (SMILES),inhibition
1,O=C(Nc1nnc(CCc2ccccc2)s1)C1CCCO1 (stereo unspecified),-19.8%
2,Nn1c(SCC(=O)NC(=O)NC2CCCC2)nnc1-c1ccccc1F,88.5% (active)
3,CCOC(=O)C1CCCN(CCSc2ccc(C)cc2)C1 (stereo unspecified),43.5% (active)
4,Cn1c(C(=O)NCCN2CCc3ccccc3C2)cc2c(=O)[nH]c3ccccc3c21,32.3% (active)
5,CCOc1ccc(-c2nc(N)ncc2-c2ccccc2OC)c(O)c1,34.9% (active)
6,O=C(COC(=O)CNC(=O)c1ccco1)Nc1ccc(F)cc1,-3.88%
7,COc1ccc(NC(=O)CSc2nc(C)cs2)cc1,7.3%
8,O=C(Cc1ccc(-n2c(=O)[nH]c3ccccc3c2=O)cc1)N1CCN(c2cccc(Cl)c2)CC1,11.5%
9,O=C(O)Cc1sc(-c2ccc(C(=O)O)cc2)nc1-c1ccccc1,32.7% (active)
10,CCN(CC)S(=O)(=O)c1cc(C(=O)Nc2cc(S(=O)(=O)N3CCOCC3)ccc2N2CCCC2)ccc1F,-9.39%
11,O=S(=O)(O)Oc1c[nH]c2ccccc12,19.7%
12,C#CCOCCOCCOCCNc1nc(N2CCN(C(=O)CCCCCCCCCCNC(=O)[C@H]([C@@H](C)CC)n3cc(CCCCN=C(N)N)nn3)CC2)nc(N2CCN(C(=O)CCCCCCCCCCNC(=O)[C@H](CO)n3cc(CCCSC)nn3)CC2)n1,1.17%
13,COc1cccc(NC(=O)CN(C)C(=O)/C=C/c2cn(-c3ccccc3)nc2-c2cccs2)c1,12.4%
14,CCCCC(=O)NNC(=S)NC(=O)C(c1ccccc1)c1ccccc1,40.2% (active)
15,CC(C)OP(=O)(OC(C)C)C(Nc1ccccc1)c1cccc([N+](=O)[O-])c1 (stereo unspecified),4.68%
16,CC(=O)Nc1ccc(S(=O)(=O)N2CCC(C(=O)N[C@@H](Cc3ccccc3)C(=O)O)CC2)cc1,-23.4%
17,O=C(Nc1ccc2c(c1)OCCO2)C1CCCC1,3.86%
18,CCC1CCC2(CC1)NC(=O)N(CC(=O)Nc1ccc(OC)cc1)C2=O (stereo unspecified),21.9%
19,O=S(=O)(c1ccc(Br)cc1)c1nc(-c2ccccc2)oc1N1CCOCC1,15.8%
20,O=S(=O)(c1ccc(OCC(O)CN2CCN(c3ccccc3Cl)CC2)cc1)N1CCOCC1 (stereo unspecified),-9.57%
21,COC(=O)CNS(=O)(=O)c1ccc(Cc2ccc(S(=O)(=O)NCC(=O)OC)cc2)cc1,41.3% (active)
22,CCCCCCn1c(CN2CCCC(C)C2)nc2c1c(=O)n(C)c(=O)n2C (stereo unspecified),2.89%
